Assay outcomes as filed in PubChem BioAssay.
HCV inh – HCV inhibition; 340,000 compounds, 3.4% hits; Potency, µM (series often up to 41.8 µM), for inactives: at the top dose activity change, negative = inhibition, hits mostly inhibitors; Huh7.5.1 HCVcc-Cre infection, luciferase reporter, 44 h; AID 651820; note: potency is the fitted concentration of half-maximal effect; % is set by controls: 0 for no effect and ±100 for the full control effect
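Antiviral activity was scored by luciferase reporter output from cells infected with HCVcc-Cre (~0.5 moi) in presence of compound, 44 h infection period, cells seeded 1,000/well 4 h prior.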
Pf growth 96h – P. falciparum growth inhibition at 96 hour, primary screen for plastid delayed-death inhibitors; 320,000 compounds, 6.9% hits; P. falciparum luciferase reporter growth, 96 h; Potency, µM (series often up to 28.7 µM), inactives show at the highest dose activity change, negative = inhibition, actives largely listed as inhibitors; note: potency is the fitted concentration of half-maximal effect; % is set by controls: 0 for no effect and ±100 for the full control effect
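Plates of compound plus infected erythrocytes (2% hematocrit, 0.05% parasitemia final) incubate 96 hours, 37 C, 5% CO2. Detection reagent added; reduced luminescence from the parasites' luciferase reporter flags inhibition.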
Shiga inhibitor – inhibitors of Shiga toxin in Vero cells; Vero cells, Shiga toxin protein synthesis inhibition reporter; inhibition, % at 38.7 µM; 290,000 compounds, 9.2% hits; AID 2315; in the data active = inhibition mostly above about 28%, no sharp cut-off; inactive = mostly below about 43%; note: 0% is about no effect
Cycloheximide cs – affects cycloheximide protein synthesis inhibition readout, counter-screen. cell reporter, cycloheximide protein synthesis inhibition counterscreen. 300,000 compounds, 12% hits. max response, %. AID 2314; in the data active = max response mostly above about 13%, no sharp cut-off; inactive = mostly below about 14%; note: read at 38.3 µM for the half of the compounds with a filed dose; 0% is about no effect
Pf growth 48h – P. falciparum growth inhibition at 48 hours (one generation); P. falciparum luciferase growth in erythrocytes, 48 h; Potency, µM (top dose mostly 28.7 µM), for inactives: at the top dose activity change, negative = inhibition, actives largely listed as inhibitors; 310,000 compounds, 5.9% hits; AID 504832; note: potency is the fitted concentration of half-maximal effect; % is set by controls: 0 for no effect and ±100 for the full control effect
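Compounds are pin-transferred into medium, infected erythrocytes (2% hematocrit, 0.1% parasitemia final) are added, and plates sit one parasite generation at 37 C in 5% CO2. Detection reagent is then added and luminescence measured.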
AMA1 RON2 block – AMA1-RON2 (P. falciparum) interaction inhibition; AlphaScreen AMA1-biotinylated RON2 peptide binding; Potency, µM (doses to about 58.2 µM), for the others: top-dose activity change, negative = inhibition, actives largely listed as inhibitors; 360,000 compounds, 0.2% hits; AID 720542;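 note: potency is the fitted concentration of half-maximal effect; 0% = vehicle wells and -100% = peptide control; nearly all actives have a fitted effect of over 45% in size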
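AMA1 (3D7) with his tag at 25 nM final met compounds first, then biotinylated RON2 peptide at 25 nM; detection used donor plus acceptor beads, 10 µg/mL apiece, read by AlphaScreen after 30 min at room temperature.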
* = called active by the depositor; [ ] = another dose, or the depositor's remark. Only some compounds are listed: those with a hit (about 21% of all), similar ones and a draw of the others. Unless noted, calls come from the whole dose curve; as a rule, active = well fitted curve in the direction sought with a large enough effect; inconclusive = small, poorly fitted or top-dose-only effect, or another doubt; inactive = no such curve, though single readings can be large; an effect the other way counts as inactive or inconclusive.

`O=C(NCc1ccccc1)C(c1ccc(-c2ccccc2)cc1)N1CCN(CCN2CCOCC2)CC1` (configuration not stated) gave AMA1 RON2 block -12%.
COc1ccc(C(c2nnnn2CCc2ccccc2)N2CCN(C3CCCC3)CC2)cc1OC (configuration not stated) was read as HCV inh 2%, Pf growth 96h 0.59µM*, Shiga inhibitor -19, Cycloheximide cs -15, Pf growth 48h -19% and AMA1 RON2 block -13%.
`CCOC(=O)c1nnsc1NC(=O)Nc1ccc(OC)cc1` gave HCV inh -10%, Pf growth 96h 27%, Shiga inhibitor -7, Cycloheximide cs -3, Pf growth 48h 4.1µM* and AMA1 RON2 block -10%.
CC1CCCCC12NC(=O)N(CC(=O)OCC(=O)N(C)C1CCCCC1)C2=O (configuration not stated) was read as HCV inh 12%, Pf growth 96h 17%, Pf growth 48h 19% and AMA1 RON2 block 1%.
`CCOC(=O)c1nnn(-c2nonc2N)c1CS(=O)(=O)c1ccccc1` gave HCV inh 14%, Pf growth 96h 12µM*, Shiga inhibitor -18, Cycloheximide cs 1, Pf growth 48h 1% and AMA1 RON2 block 0%.
Screening CC(NC(=O)Cc1ccc(S(=O)(=O)N2CCCCC2)cc1)c1ccccc1 (configuration not stated) returned HCV inh -2%, Pf growth 96h 8.3µM*, Pf growth 48h 12µM* and AMA1 RON2 block -3%.
For Cc1cc(=O)c(C(=O)O)nn1-c1cccc(C(F)(F)F)c1 the results were HCV inh 29%, Pf growth 96h 25%, Shiga inhibitor -8, Cycloheximide cs -3, Pf growth 48h 23% and AMA1 RON2 block 14%.
CC(=O)N1CCN(CC(=O)Nc2ccc3c(c2)CCC3)CC1 was read as HCV inh -1%, Pf growth 96h 19%, Shiga inhibitor 10, Cycloheximide cs -2, Pf growth 48h 11% and AMA1 RON2 block 13%.
COc1cccc(NC(=O)CN2CCN(S(=O)(=O)c3ccc(F)cc3)CC2)c1 was read as HCV inh 6%, Shiga inhibitor -17, Cycloheximide cs -2, Pf growth 48h 8% and AMA1 RON2 block -1%.
Screening CCC(Sc1nc(-c2ccccc2)cc(=O)[nH]1)C(=O)O (configuration not stated) returned HCV inh 11%, Pf growth 96h 25%, Shiga inhibitor -12, Cycloheximide cs -3, Pf growth 48h 28% and AMA1 RON2 block -1%.
For CC(=Nc1ccccc1N)c1c(C)cc(=O)n(O)c1O the results were Shiga inhibitor 57* and Cycloheximide cs 31*.
`CCc1nc2ccc(C(=O)NCCCN3CCCC3=O)cn2c1N(C)C(=O)c1cccc(OC)c1` gave AMA1 RON2 block 0%.
For Cc1cc(C(=O)CN2C(=O)NC(C)(CC(C)C)C2=O)c(C)n1-c1ccc2c(c1)OCO2 (configuration not stated) the results were HCV inh -3%, Pf growth 96h 4.1µM*, Shiga inhibitor -7, Cycloheximide cs -2, Pf growth 48h inconclusive and AMA1 RON2 block -2%.
Screening Cc1cc(C(=O)OCC(=O)Nc2ccc(F)cc2F)c(C)o1 returned HCV inh inconclusive, Pf growth 96h -10%, Shiga inhibitor 14, Cycloheximide cs 17*, Pf growth 48h inconclusive and AMA1 RON2 block -20%.
Screening COc1ccc(C(CNC(=O)c2cccc(NS(=O)(=O)c3ccc(C)c(F)c3)c2)N(C)C)cc1 (configuration not stated) returned HCV inh inconclusive, Pf growth 96h 12µM*, Pf growth 48h inconclusive and AMA1 RON2 block 94%.
Screening CSc1nsc(SCC(=O)NC2CCCCC2)n1 returned HCV inh 9%, Shiga inhibitor 52, Cycloheximide cs 27*, Pf growth 48h 19% and AMA1 RON2 block -8%.
CC(C)COc1ccc(C(=O)OCCN2CCCCC2)cc1 was read as HCV inh -52%, Pf growth 96h 32%, Shiga inhibitor 37*, Cycloheximide cs 10, Pf growth 48h 8% and AMA1 RON2 block 5%.
For CN(C)CCN(C(=O)CN1C(=O)c2ccccc2C1=O)c1nc2cc3c(cc2s1)OCO3 the results were HCV inh -3%, Pf growth 96h 11%, Shiga inhibitor 49, Cycloheximide cs 27*, Pf growth 48h inconclusive and AMA1 RON2 block -1%.
For COc1ccc(Nc2nc3[nH]c(=O)cc(O)c3s2)cc1 the results were HCV inh 4%, Pf growth 96h inconclusive, Shiga inhibitor 0, Cycloheximide cs 11, Pf growth 48h inconclusive and AMA1 RON2 block -1%.
COc1cccc(Cn2cnc3c(NS(=O)(=O)c4ccc(Cl)cc4)c(C)c(C)cc32)c1 was read as HCV inh 4%, Pf growth 96h 4.7µM*, Shiga inhibitor 3, Cycloheximide cs 1, Pf growth 48h 13µM* and AMA1 RON2 block 7%.
For CCC(=O)Nc1ccc2c(c1)ncn2-c1ccccc1C the results were HCV inh inconclusive, Pf growth 96h inactive, Shiga inhibitor 14, Cycloheximide cs -3, Pf growth 48h -28% and AMA1 RON2 block 2%.
For CCOC(=O)C1(C)CCCN1C(=O)c1cc(F)ccc1C (configuration not stated) the results were AMA1 RON2 block -1%.
For COc1ccccc1N1CCN(C(=O)c2c(C)noc2C)CC1 the results were HCV inh 6%, Pf growth 96h 47%, Shiga inhibitor 2, Cycloheximide cs -3, Pf growth 48h 6% and AMA1 RON2 block -2%.
`CC12CCC(=O)C=C1CCC1C2C(O)CC2(C)C1CCC2(O)C(=O)COC(=O)COCC(=O)O` (configuration not stated) gave HCV inh 9% and AMA1 RON2 block 4%.
